The values below come from PubChem BioAssay (NCATS).

Results filed as inconclusive are left out. Active and inactive are the calls of the source. Calls follow the shape of the dose curve; as a rule, active = well fitted cell-killing curve with a large enough effect; inconclusive = small, poorly fitted or top-dose-only effect, or effect the other way; inactive = no such curve, though single readings can be large or run the other way.
Potency is read from the fitted curve at half-maximal effect.

The nature of the experiment: Quantitative High-Throughput drug screen in 47 multiple myeloma cell lines against the NCATS MIPE library collection: VP6_DJ cell viability assay (AID 1919867). Also: nearly all actives have a fitted effect of over 40% in size. Conditions: ATP luminescence, 48 h; series mostly up to 45.8 µM. The source says: PI: Beverly A. Mock Ph.D.
Laboratory of Cancer Biology and Genetics,
Center for Cancer Research, National Cancer Institute,
National Institute of Health, Bethesda, Maryland
Drug resistance and disease progression are common in multiple myeloma (MM) patients, underscoring the need for new therapeutic combinations. […] We hypothesized that effective combinations would reduce MYC expression and enhance p16 activity. […] These preclinical data identify potentially useful drug combinations for evaluation in drug-resistant MM and reveal potential mechanisms of combined drug sensitivity.
Described herein is the primary MIPE qHTS used to cherrypick compounds. Validated compounds were then further tested for potential synergistic activiy.
[1] Peat TJ, Gaikwad SM, Dubois W, Gyabaah-Kessie N, Zhang S, Gorjifard S, Phyo Z, Andres M, Hughitt VK, Simpson RM, Miller MA, Girvin AT, Taylor A, Williams D, D'Antonio N, Zhang Y, Rajagopalan A, Flietner E, Wilson K, Zhang X, Shinn P, Klumpp-Thomas C, McKnight C, Itkin Z, Chen L, Kazandijian D, Zhang J, Michalowski AM, Simmons JK, Keats J, Thomas CJ, Mock BA. Drug combinations identified by high-throughput screening promote cell cycle transition and upregulate Smad pathways in myeloma. Cancer Lett. 2023 Aug 1;568:216284. doi: 10.1016/j.canlet.2023.216284. Epub 2023 Jun 24. PMID: 37356470; PMCID: PMC10408729.
SEQUENCE No. (e.g., 1, 2, 3, etc.); […] (e.g., Cells, Incubation, Reagent, etc.); VALUE and DESCRIPTION.
1; Cells; 5 uL; white, solid bottom 1536-well Greiner assay plate.
2; Compounds; 23 nL; Kalypsis pin tool (Wako USA) equipped with a 1536-well pin head to transfer to the assay plates.
3; Incubation; 48 hours; 37C incubation.
4; Reagent;5uL; CellTiter Glo (Promega).
5; Detector; 425V; Luminescence; Viewlux PerkinElmer.
NOTES (numbers refer to Sequence numbers above)
1. The cell-based screening methods employed in this study were like those previously published. Briefly, the corresponding myeloma cell lines were screened in 1,536-well plates with 500 cells, 5-uL per well for inhibition of cell viability (assessed by measuring ATP levels with CellTiterGlo).
2. NCATS MIPE 4.0 library of approved and investigational drugs were added using the Kalypsis pin tool. Wells treated with DMSO only for 100% viability and media only for 0% viability were used as controls.
3. The assay plates were covered and incubated for 48 hours in a 37C, 5% CO2 incubator with controlled humidity.
4. After 48 hours, CellTilter-GloTM luminescent substrate mix (Promega) reagent was added to the assay plate and plates we incubated for 5 min at room temperature.
5. Signal was measured as median relative luminescence units on a ViewLux (PerkinElmer) multiplate reader.
[1] Heske CM, Davis MI, Baumgart JT, Wilson K, Gormally MV, Chen L, Zhang X, Ceribelli M, Duveau DY, Guha R, Ferrer M, Arnaldez FI, Ji J, Tran HL, Zhang Y, Mendoza A, Helman LJ, Thomas CJ. Matrix Screen Identifies Synergistic Combination of PARP Inhibitors and Nicotinamide Phosphoribosyltransferase (NAMPT) Inhibitors in Ewing Sarcoma. Clin Cancer Res. 2017 Dec 1;23(23):7301-7311. doi: 10.1158/1078-0432.CCR-17-1121. Epub 2017 Sep 12. PMID: 28899971; PMCID: PMC6636827.
As for `COc1ccc(C(=O)c2c(C)n(CCN3CCOCC3)c3ccccc23)cc1`, the Potency result was “inactive”.

`Cc1sc2c(c1C)C(c1ccc(Cl)cc1)=N[C@@H](CC(=O)OC(C)(C)C)c1nnc(C)n1-2`: the Potency is 0.0833 µM (active). Turning to `CN1CCN(C(=O)O[C@H]2c3nccnc3C(=O)N2c2ccc(Cl)cn2)CC1`, the Potency entry is “inactive”. Turning to `COc1ccc2c(c1OC)CN1CCc3cc4c(cc3C1C2)OCO4` (stereo unspecified), the Potency is 5.9 µM (active). Turning to `C[C@@H]1O[C@@H](O[C@H]2C[C@@H](O)[C@]3(CO)[C@H]4[C@H](O)C[C@]5(C)[C@@H](C6=CC(=O)OC6)CC[C@]5(O)[C@@H]4CC[C@]3(O)C2)[C@H](O)[C@H](O)[C@H]1O`, the Potency is 0.0166 µM (active).

Turning to `C=C(C)[C@H]1Cc2c(ccc3c2O[C@@H]2COc4cc(OC)c(OC)cc4[C@@H]2C3=O)O1`, the Potency is 0.166 µM (active). Turning to `C[C@@H]1[C@@H](CC(C[C@H]2O[C@@H]3O[C@]4(C)CC[C@@H]5[C@H](C)CC[C@@H]([C@H]2C)[C@@]35OO4)C[S+](=O)([O-])c2ccc(COC(=O)N(C)C)cc2)O[C@@H]2O[C@]3(C)CC[C@H]4[C@H](C)CC[C@@H]1[C@@]24OO3` (stereo partly specified), the Potency is 0.372 µM (active). Consider `CCCC(C)(COC(N)=O)COC(=O)NC(C)C` (stereo unspecified), for which the Potency entry is “inactive”. Consider `Cn1c(CCCC(=O)O)nc2cc(N(CCCl)CCCl)ccc21`, for which the Potency entry is “inactive”. The same measure for `Fc1ccc(C(OCCN2CCN(CCCc3ccccc3)CC2)c2ccc(F)cc2)cc1`: 9.35 µM (active); for `O=c1[nH]c2ccccc2n1CCCN1CCC(n2c(=O)[nH]c3cc(Cl)ccc32)CC1`: 13.2 µM (active). On to `CNC(=O)c1ccc(N2C(=S)N(c3ccc(C#N)c(C(F)(F)F)c3)C(=O)C23CCC3)cc1F`, for which the Potency is 8.33 µM (active). `CN(C)CCN(C)CCc1ccc(Cl)c(Cl)c1`: the Potency result was “inactive”. Regarding `Cn1cc(C2=C(c3cn(C4CCN(Cc5ccccn5)CC4)c4ccccc34)C(=O)NC2=O)c2ccccc21`, the Potency was 11.8 µM (active). With `CN(C)CCc1ccc(O)cc1`, the Potency was 6.62 µM (active). On to `O=P1(NCCCl)OCCCN1CCCl` (stereo unspecified), for which the Potency is 6.62 µM (active).

Turning to `COC[C@H]1OC(=O)c2coc3c2[C@@]1(C)C1=C(C3=O)C2CCC(=O)[C@@]2(C)C[C@H]1OC(C)=O` (stereo partly specified), the Potency was 3.72 µM (active). As to `CNC(=O)N1N=C(c2ccc(N)cc2)c2cc3c(cc2CC1C)OCO3` (stereo unspecified), the Potency was 2.64 µM (active).

Regarding `CC(O)(CS(=O)(=O)c1ccc(F)cc1)C(=O)Nc1ccc(C#N)c(C(F)(F)F)c1` (stereo unspecified), the Potency is 0.743 µM (active). For `COC[C@@H](NC(C)=O)C(=O)NCc1ccccc1`, the Potency entry was “inactive”. On to `N[C@@H](Cc1ccc(N(CCCl)CCCl)cc1)C(=O)O`, for which the Potency was 11.8 µM (active).
